Experimental data published in the supplement of paper PMC12669032.

Assays:
Assay in all cases: growth AUC relative to DMSO control (median of replicates) (fraction); higher = more growth (less inhibition), active = hit call of the paper
Settings in all cases: 20 µM; 24 h;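 active = AUC reduced over 20% with Padj below 0.05 in at least 2 of 3 replicates; inactive = otherwise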
[1] = tested on: Akkermansia muciniphila
Outline: (§1)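 Gut bacterial monocultures were grown anaerobically at 37 °C in mGAM, starting at OD600 0.05, with 20 µM compound (1% DMSO) in round-bottom 96-well plates under pierced gas-permeable seals. OD600 was read hourly for 24 h. Area under the growth curve (minimum OD set to 0) was normalised to the plate median of DMSO controls, or to row and column medians on the industrial chemical plate. The value is the median of three biological replicates grown on separate days.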

[2] = tested on: Bacteroides caccae
Outline: as §1

[3] = tested on: Bacteroides clarus
Outline: as §1

[4] = tested on: Bacteroides dorei
Outline: as §1

[5] = tested on: Bacteroides stercoris
Outline: as §1

[6] = tested on: Bacteroides thetaiotaomicron
Outline: as §1

[7] = tested on: Bacteroides uniformis
Outline: as §1

[8] = tested on: Bifidobacterium longum subsp. longum
Outline: as §1

[9] = tested on: Clostridium difficile
Outline: as §1

[10] = tested on: Collinsella aerofaciens
Outline: as §1

Measured: growth AUC

CC1(C(=O)Nc2ccc(O)c(Cl)c2Cl)CCCCC1
inactive: [1] 0.827 | [2] 0.986 | [3] 0.954 | [4] 0.995 | [5] 0.952 | [6] 0.94 | [7] 0.962 | [8] 0.978 | [9] 0.98 | [10] 0.995

COc1cc(OC)nc(Oc2cccc(Oc3nc(OC)cc(OC)n3)c2C(=O)[O-])n1.[Na+]
inactive: [1] 0.934 | [2] 0.973 | [3] 0.963 | [4] 1.02 | [5] 0.99 | [6] 1.01 | [7] 1 | [8] 0.965 | [9] 1.06 | [10] 1.02

O=c1c2cc(F)ccc2nc(-n2cncn2)n1-c1ccc(Cl)cc1Cl
inactive: [1] 0.855 | [2] 0.976 | [3] 0.979 | [4] 1.05 | [5] 1 | [6] 0.925 | [7] 0.937 | [8] 0.791 | [9] 1.12 | [10] 1.07

CCNc1nc(NC(C)(C)C)nc(SC)n1
inactive: [1] 1.02 | [2] 0.947 | [3] 0.94 | [4] 0.871 | [5] 1.07 | [6] 0.728 | [7] 0.905 | [8] 0.915 | [9] 0.967 | [10] 1

O=CNC(N1CCN(C(NC=O)C(Cl)(Cl)Cl)CC1)C(Cl)(Cl)Cl (stereo not given)
inactive: [1] 1.13 | [2] 0.947 | [3] 0.923 | [4] 0.849 | [5] 0.879 | [6] 0.919 | [7] 0.985 | [8] 1.08 | [9] 0.957 | [10] 0.938
